Tau FP inhib = inhibitors of human tau fibril formation. 280,000 tested, 0.39% active. K18 P301L tau heparin fibrillization, Alexa594 FP, 6 h. Potency, µM (top dose mostly 57.7 µM), usual class: inhibitors. P10636. AID 1468; also: nearly all actives have a fitted effect of over 55% in size
Target sequence (P10636 561-689 P618L limits assumed): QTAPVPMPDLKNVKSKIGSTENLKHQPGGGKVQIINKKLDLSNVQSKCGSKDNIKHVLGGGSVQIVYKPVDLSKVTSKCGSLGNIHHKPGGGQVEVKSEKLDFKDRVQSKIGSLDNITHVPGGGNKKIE
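Read-out: fluorescence polarization of Alexa 594-labeled tau (0.24 uM), 555 nm excitation, 632 nm emission. Mixtures held 15 uM unlabeled K18 P301L, compound and 20 uM heparin, pH 7 acetate buffer, incubated 6 hr at 37 C.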
Tau fibril ThT = tau fibrillization inhibition (ThT binding); P10636; recombinant tau K18 P301L, heparin-induced fibrillization, ThT fluorescence; Potency, µM (highest dose often 57.4 µM), actives largely listed as inhibitors; 270,000 tested, 2.1% active; AID 1460; also: nearly all actives have a fitted effect of over 55% in size
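K18 P301L tau (15 uM + 0.24 uM Alexa 594-tagged), heparin 20 uM, NaOAc pH 7, 6 h 37 C; ThT 30 uM, 1 h RT, ex 450/em 510 nm.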
HTT aggregate = reduces HttQ103-GFP aggregates in PC12 cells; PC12 HttQ103-GFP aggregates, Acumen cytometry, 40 h; Potency, µM (titrated, usually from 46.1 µM), actives largely listed as inhibitors; 220,000 tested, 1.1% active; also: nearly all actives have a fitted effect of over 60% in size
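Quantitative HTS on tebufenozide-induced (100 nM) PC12 cells stably expressing polyQ103 Huntingtin exon 1–GFP. Reduction of bright GFP aggregates, detected by laser scanning cytometry after lysis, identified actives across the titration.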
HTT cytoprotect = protects HTT-Q103 PC12 cells, measured by ATP; AID 1471; 230,000 tested, 0.14% active; PC12 HTT-Q103 induced, cytoprotection, ATP luminescence, 40 h; Potency, µM (series often up to 56.4 µM), actives largely listed as activators; also: nearly all actives have a fitted effect of over 45% in size
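Rat PC12, Q103 Htt exon1-GFP fusion, ecdysone promoter; tebufenozide inducer 100 nM final; compound titration; qHTS, 1500 cells/well; ATPlite luminescent read.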
Tau fluor cs = counter-screen for tau fibril formation inhibitors; tau K18 P301L (four-repeat tau fragment) Alexa594 fluorescence, heparin fibrillization; Potency, µM (highest dose often 57.7 µM); 280,000 tested, 0.93% active; AID 1463; also: nearly all actives have a fitted effect of over 55% in size
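Human K18 P301L tau (15 uM unlabeled plus 0.24 uM Alexa 594-labeled, final) in 100 mM sodium acetate pH 7 was mixed with compound and 20 uM heparin and incubated 6 hr at 37 C.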
A number is an active result; – = inactive; ? = inconclusive; · = no result shown; ! = not confirmed by another sample; [ ] = another dose, or the depositor's remark. In the library only some 3.7% were active in any assay of this set; here they are far more common. Calls follow the shape of the dose curve; as a rule, active = well fitted curve in the direction sought with a large enough effect; inconclusive = small, poorly fitted or top-dose-only effect, or another doubt; inactive = no such curve, though single readings can be large; an effect the other way counts as inactive or inconclusive.

SMILES	Tau FP inhib	Tau fibril ThT	HTT aggregate	HTT cytoprotect	Tau fluor cs
CC1CCC/C=C/C2CC(O)CC2C(O)/C=C/C(=O)O1 (stereo unspecified)	–	–	1µM	–	–
CSc1ccc2c(c1)c(CCN)c(C)n2Cc1ccccc1Cl	·	·	·	–[10 µM]	·
C=CCN1C(=O)/C(=C/c2cc(C)n(-c3cccnc3)c2C)C(=O)NC1=S	?	22µM	–	–[10 µM]	–
O=[As](O)(O)c1ccc(Cc2ccc([As](=O)(O)O)cc2)cc1	·	·	·	–[10 µM]	·
Cc1ccc(-n2sc3ccccc3c2=O)cc1	?	32µM	–	?	–
CCCCn1c(O)c(C(CC)=NCc2ccc3c(c2)OCO3)c(=O)[nH]c1=O	–	?	25µM	–	–
C[C@H]1CCCC=CC2C[C@H](O)C[C@@H]2[C@H](O)/C=C\C(=O)O1 (stereo partly specified)	–	–	·	–	–
O=C(O)CC1OCC=C2CN3CCC45C6=CC(=O)C(=O)C([N+](=O)[O-])=C6NC4C1C2CC35 (stereo unspecified)	?	7.1µM	–[9.22 µM]	–[10 µM]	?
C[C@@H]1CCC/C=C\[C@H]2C[C@H](O)C[C@@H]2[C@H](O)/C=C\C(=O)O1	·	·	·	–	·
COc1cc2c(cc1O)CCN[C@H]2C	·	·	·	–	·
O=C(O)CC1OCC=C2CN3CCC45c6ccccc6NC4C1C2CC35 (stereo unspecified)	–	–	–[9.22 µM]	–[10 µM]	–
O=c1[nH]c(O)c(N=Nc2cc([N+](=O)[O-])ccc2O)c(=O)[nH]1	–	14µM	–[9.22 µM]	–[10 µM]	–
C=C(C)c1ccccc1 (tested in a mixture with another compound)	·	·	·	–[10 µM]	·
C=CCN1CC[C@@]2(C)c3cc(O)ccc3CC1[C@@H]2C	–	–	–[9.22 µM]	–[10 µM]	–
COc1ccc(N/N=C/c2c(O)n(-c3ccc(C)c(C)c3)c(=O)[nH]c2=O)cc1	?	18µM	–	–[10 µM]	–
CN1CC[C@@]2(C)c3cc(O)ccc3N(C)[C@@H]12	20µM	14µM	·	–[1.9 µM]	?
CCc1cccc(NC(=O)Cn2c(=O)oc3cc(S(=O)(=O)N4CCOCC4)ccc32)c1	–	–	2.2µM	–	–
CCCOC(=O)[C@@H]1[C@@H](C(=O)O)[C@H]2CC[C@@H]1O2	·	·	·	–[10 µM]	·
CN1C(=O)C(Cc2cccs2)C(=O)N(C)C1=O	–	?	–	–	–
CN1CCN(c2ccc(NC(=O)Oc3ccccc3)cc2)CC1	–	–	–	–	–
CC(C)(C)[C@@]1(O)C[C@@H]2OC(=O)C[C@@]23C(=O)O[C@H]2OC(=O)[C@@H](O)[C@]231	·	·	·	–	·
Cc1ccc(NC(=O)Nc2ccc3nc(N4CCN(C)CC4)cc(C)c3c2)cc1F	?	14µM	·	·	7.1µM[quencher]
C[C@@H]1O[C@H](O[C@H]2C[C@@H](O)[C@]3(CO)[C@H]4[C@H](O)C[C@]5(C)[C@@H](C6=CC(=O)OC6)CC[C@@]5(O)[C@H]4CC[C@]3(O)C2)[C@@H](O)[C@H](O)[C@H]1O	·	·	·	–	·
CC[C@@H](CO)NC(=O)[C@@H]1C=C2c3cccc4c3c(cn4C)C[C@H]2N(C)C1	?	25µM!	–	–	?
C=C(CC1CC(O)[C@]2(C)OC3CC4OC5C[C@]6(C)O[C@]7(C)CCC8OC9C[C@]%10(C)OC%11C(C)=CC(=O)OC%11CC%10OC9C[C@@H](C)C8OC7CC6O[C@]5(C)C/C=C\C4OC3CC2O1)C(=O)O (stereo partly specified)	–	–	–[9.22 µM]	–[10 µM]	–
SMILES	Tau FP inhib	Tau fibril ThT	HTT aggregate	HTT cytoprotect	Tau fluor cs
COc1ccc(Nc2c(-c3cc(Br)ccc3O)nc3ncccn23)cc1OC	–	?	·	·	8.9µM[quencher]
FC(F)(F)c1nc2ccc(SSc3ccc4nc(C(F)(F)F)[nH]c4c3)cc2[nH]1	·	·	·	–[10 µM]	·
CN1CC[C@@]2(C)c3cc(OC(=O)Nc4ccccc4)ccc3N(C)[C@@H]12	?	32µM	·	–	?
CCN1C(=O)/C(=C\c2ccc([N+](=O)[O-])s2)C(=O)NC1=S	?	3.5µM	–	–	?
Cc1cc(C=C2C(=O)NC(=O)NC2=O)c(C)n1-c1cccnc1	–	–	–[9.22 µM]	–[10 µM]	–
COC(=O)C1C=C2c3cccc4[nH]cc(c34)CC2N(C)C1 (stereo unspecified)	?	18µM	–[9.22 µM]	–[10 µM]	?
c1cc(CCN2CCCCC2)ccn1	·	·	·	–[10 µM]	·
ClC(Cl)C(Cl)Cl	·	·	·	–	·
Cc1cc(N2CCCCC2)nc2ccc(NC(=O)/C=C/c3ccc(OC(C)C)cc3)cc12	–	2.8µM	·	·	8.9µM[quencher]
CN1C(=O)C(Cc2ccsc2)C(=O)N(C)C1=O	32µM	25µM	–	–[10 µM]	–
C[C@H]1CCC/C=C/C2C[C@H](O)CC2[C@H](O)/C=C/C(=O)O1 (stereo partly specified)	–	–	2.8µM	·	–
Cc1ccc(/C=C2\C(=O)NC(=O)N(CCc3ccc(F)cc3)C2=O)s1	–	?	–	–	–
CC(C)[C@@]1(NC(=O)[C@@H]2C=C3c4cccc5[nH]cc(c45)C[C@@H]3N(C)C2)O[C@]2(O)[C@H]3CCCN3C(=O)[C@H](Cc3ccccc3)N2C1=O	·	·	·	–[1.9 µM]	·
Cc1ccccc1Nc1c(-c2ccc(Br)cc2O)nc2sccn12	–	–	·	·	?
c1ccc(CCN2CCCCCC2)nc1	·	·	·	–[10 µM]	·
CN1C[C@@H](CS(=O)(=O)N(C)C)C[C@H]2c3cccc4c3c(cn4C)C[C@@H]21	·	·	·	–[1.9 µM]	·
Cc1nc2c(=O)n(C)c(=O)nc-2n(C)n1	?	?	–	–[10 µM]	–
COc1cc(O)c(C(=O)O)c(-c2cc(O)c(O)cc2C)c1	?	25µM	–[9.22 µM]	–[10 µM]	?
c1cncc(C2CCCCN2)c1 (stereo unspecified)	–	–	–[9.22 µM]	–	–
CCn1nc(-c2ccccc2)nc2c(=O)n(C)c(=O)nc1-2	?	16µM	8.9µM	–[10 µM]	–
O=C(Cn1c(=O)oc2cc(S(=O)(=O)N3CCCC3)ccc21)Nc1cccc(C(F)(F)F)c1	?	–	–[9.22 µM]	–	–
c1cncc(C2Nc3cccc4cccc(c34)N2)c1	?	13µM	–[9.22 µM]	–[10 µM]	14µM[quencher]
C[C@@]12CC[C@H]3[C@@H](CCC4=CC(=O)CC[C@]43C)[C@H]1CCC2=O	·	·	·	–[1.9 µM]	·
C=C[C@@H]1CN2CC[C@H]1C[C@H]2[C@@H](O)c1ccnc2ccccc12	·	·	·	–	·
COc1ccc(/C=C/C(=O)Nc2ccc(C)cc2)cc1	?	–	·	·	–
CCCSC(=O)Cl	·	·	·	–	·
COc1ccc(OC)c(N2C(=O)NC(=O)/C(=C/c3ccc([N+](=O)[O-])s3)C2=O)c1	14µM	13µM	?	–	?
C=C(C=O)C[C@@H]1C[C@H](O)C2OC3C[C@]4(C)OC5/C=C\CC6OC7C(CC=CCC6OC5CCCC4OC3CC2O1)OC1CC2OC3CC(=O)OC3C[C@@H](C)C[C@@]2(C)OC1C[C@@H]7C (stereo partly specified)	4µM	3.5µM	?	–[10 µM]	–
CCOC(=O)c1ccc(NC(=O)c2c(O)[nH]c(=O)[nH]c2=O)cc1	–	?	3.5µM	–	–
